Screens from PubChem BioAssay.
A selection: hits, their analogues and other compounds. The true share with any hit is near 0.93%.
RPL19A TOR yeast: yeast TOR pathway RPL19A-GFP modulation; percent response vs DMSO, % at 10 µM; S. cerevisiae RPL19A-GFP strain, flow cytometry, 3 h; hits give low values; hit rate 0.3% among 330,000;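 active means percent response vs DMSO below 50%; inconclusive means fewer than 70 events counted for the yeast strain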;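 further: median channel GFP fluorescence of the barcoded RPL19A-GFP strain; ratio of sample median GFP to plate DMSO average so 100% = DMSO; lower means less RPL19A-GFP as with rapamycin TOR inhibition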
LAP4-GFP MLPCN: yeast TOR pathway LAP4-GFP modulation | S. cerevisiae LAP4-GFP multiplex, flow cytometry GFP, 3 h; median GFP as percent of DMSO wells | hit rate 0.34% among 320,000 | GFP response vs DMSO, % at 10 µM;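 active means GFP response vs DMSO above a set limit, about the screen mean plus 3 SD, cut at about 150% in these data; inconclusive means under 70 cell events counted for the yeast strain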
MEP2 TOR yeast: modulators of TOR pathway MEP2-GFP in S. cerevisiae | GFP response vs DMSO, % at 10 µM | hit rate 0.51% among 330,000 | S. cerevisiae MEP2-GFP strain, flow cytometry GFP, 3 h; 100% = DMSO control level | AID 2016;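 active means GFP response versus DMSO above a set limit, roughly screen mean plus 3 SD, cut at about 180% in these data; inconclusive means fewer than 70 cells counted for a yeast strain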;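 further: median GFP fluorescence of the barcode-gated MEP2-GFP cells per well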
CIT2-GFP yeast: modulators of TOR pathway CIT2-GFP in S. cerevisiae; hit rate 0.065% among 320,000; GFP response vs DMSO, % at 10 µM; AID 2029; S. cerevisiae CIT2-GFP strain, flow cytometry, 3 h; 100 means same as DMSO wells;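 active means GFP response relative to DMSO above a set limit, near the screen mean plus 3 SD, cut at about 150% in these data; inconclusive means Fewer than 70 cells measured for a yeast strain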;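 further: ratio of well median GFP fluorescence to mean of DMSO wells on the plate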
AGP1 TOR yeast: yeast TOR pathway AGP1-GFP modulation; S. cerevisiae AGP1-GFP multiplex flow cytometry, 3 h; GFP as percent of DMSO wells; GFP response vs DMSO, % at 10 µM; hit rate 0.02% among 320,000; AID 2066;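 active means GFP response relative to DMSO above a set limit, near screen average plus 3 SD, cut at about 150% in these data; inconclusive means fewer than 70 cells counted for the yeast strain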;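 further: median GFP channel fluorescence of the gated AGP1 strain per well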
* marks the source's active call; other numbers are inactive results; ? = inconclusive; . = not tested or not shown; [ ] = dose if it differs, or a comment.

SMILES | RPL19A TOR yeast | LAP4-GFP MLPCN | MEP2 TOR yeast | CIT2-GFP yeast | AGP1 TOR yeast
COc1cc(/C=N/N(C)C)cc(Br)c1O | 40*[may fluoresce violet] | 73 | 461*[may fluoresce violet] | ? | ?
COc1ccc(S(=O)(=O)n2[nH]c(=O)c(CCO)c2C)cc1 | 95 | 106 | 114 | 137 | 108
CCN1CCN(CCCNC(=O)C2CCCN(c3nnc(-n4cccc4)s3)C2)CC1 (stereo unspecified) | 43*[may fluoresce violet] | 96 | 393*[may fluoresce violet] | ? | ?
CC(=O)N1c2ccc(S(=O)(=O)N3CCC(C(=O)N4CCN(c5cccc(C(F)(F)F)c5)CC4)CC3)cc2CC1C (stereo unspecified) | 99 | 95 | 102 | 103 | 100
COc1ccccc1CNC(=O)C1CCN(S(=O)(=O)c2ccc3nc4c(c(C(=O)O)c3c2)CCCC4)CC1 | 35*[may fluoresce violet] | 50 | 258*[may fluoresce violet] | ? | ?
CCn1c(=S)sc2c(=O)[nH]c(C)nc21 | 40*[may fluoresce violet] | 100 | 298*[may fluoresce violet] | ? | ?
O=C(c1ccc2oc(CCCc3ccccc3)nc2c1)N1CCCCC1CO (stereo unspecified) | 109 | 91 | 105 | 94 | 96
Cc1cc(NS(=O)(=O)c2ccc(NS(=O)(=O)c3cc(C)c(Cl)cc3Cl)cc2)no1 | 100 | 108 | 117 | 154*[may fluoresce green] | 116
Fc1ccccc1N=C1NN=C(c2ccccc2)CS1 | 112 | 109 | 104 | 105 | 99
O=c1[nH]c(CN2CCCCC2)nc2c1C1(CCCCC1)Cc1ccccc1-2 | 120 | 120 | 115 | 157* | 112
Cc1ccc(-c2cc(C(=O)OCC(=O)Nc3ncc(C(F)(F)F)cc3Cl)c3ccccc3n2)cc1 | 101 | 106 | 112 | 104 | 108
Cc1ccc2c(c1)nnn2C1CCN(S(=O)(=O)c2ccc(C(=O)N3CC(C)CC(C)C3)cc2)CC1 (stereo unspecified) | 30*[may fluoresce violet] | 78 | 317*[may fluoresce violet] | ? | ?
CN(C)c1ccc(NC(=O)CSc2nc3ccccc3c(=O)n2CC2CCCO2)cc1 (stereo unspecified) | 54 | 78 | 214*[may fluoresce violet] | ? | ?
O=C(COc1ccc2c3c(c(=O)oc2c1)CCC3)N1CCCC1 | 59 | 88 | 238*[may fluoresce violet] | ? | ?
COCCN(C(=O)CSc1nnc(-c2ccccc2OC)o1)c1c(N)n(CC(C)C)c(=O)[nH]c1=O | 88 | 97 | 89 | 84 | 98
CC(=O)N1CCN(S(=O)(=O)c2cccc(C(=O)NC3CCCc4ccccc43)c2)CC1 (stereo unspecified) | 93 | 99 | 103 | 108 | 102
COc1cc(OC)cc(C(=O)NCC(=O)Nc2ccc(-c3ccccc3)cc2)c1 | 92 | 97 | 100 | 107 | 77
CN1CCN(C(=O)c2ccc3c(c2)NC(=O)C(C)(C)O3)CC1 | 15*[may fluoresce violet] | 139 | 259*[may fluoresce violet] | ? | ?
O=C(NCc1ccccc1)c1csc(-c2cccnc2)n1 | 103 | 111 | 106 | 101 | 101
COc1ccc(Cc2nnc(NC(=O)c3ccccc3F)s2)cc1 | 74 | 294* | 914* | 141 | 155*
O=C(Nc1ccccc1)Nc1cccc(C(F)(F)F)c1 | 95 | 98 | 100 | 96 | 95
COC(=O)c1cc2c(=O)n3ccccc3nc2n(Cc2cccnc2)c1=N | 22*[may fluoresce violet] | ? | ? | ? | ?
COc1ccc(N(C(C)C(=O)NC2CCCCCC2)S(C)(=O)=O)cc1 (stereo unspecified) | 102 | 105 | 100 | 102 | 108
O=C(OCn1nnc2ccccc2c1=O)C1=COCCO1 | 64 | 95 | 312*[may fluoresce violet] | ? | 23
Cc1cc(C)cc(-c2nnc(SCC(=O)c3ccc4c(c3)OCCO4)o2)c1 | 102 | 102 | 104 | 96 | 97
SMILES | RPL19A TOR yeast | LAP4-GFP MLPCN | MEP2 TOR yeast | CIT2-GFP yeast | AGP1 TOR yeast
CC(=O)Nc1cccc(NC(=O)CS(=O)(=O)c2cn(CC(=O)N3CCOCC3)c3ccccc23)c1 | 87 | 93 | 86 | 84 | 90
O=C(O)c1ccc(N/N=C/C(Br)=C/c2ccccc2)cc1 | 107 | 161* | 106 | 98 | 72
Cn1c(=O)c2c(ncn2CC(=O)Nc2ccccc2)n(C)c1=O | 59 | 88 | 210*[may fluoresce violet] | ? | .
CCC(=O)N1c2ccc(S(=O)(=O)CCC(=O)Nc3nccs3)cc2CC1C (stereo unspecified) | 29*[may fluoresce violet] | ? | ? | ? | ?
Nc1ncnc2oc(-c3ccco3)c(-c3ccco3)c12 | 92 | 116 | 97 | 96 | 87
CC(=O)c1ccc(CCCCCCCCCC(=O)O)s1 | 96 | 153* | 99 | 92 | 100
O=C(NC1CCN(C(=O)Nc2ccc(F)cc2)CC1)c1cccc(F)c1 | 30*[may fluoresce violet] | 59 | 200*[may fluoresce violet] | ? | ?
CCCn1c(=O)c2ccccc2n2c(SCc3c(C(=O)OCC)oc4ccccc34)nnc12 | 98 | 105 | 96 | 98 | 99
